This is an account of results in PubChem BioAssay (NCI).

This is part of a sample that, as a whole, favours compounds with a hit. Of some 79,000 tested, about 15% had one in any assay. Values without a mark were called inactive. Activity calls are given as the source filed them. Rule as the data show it: active = growth inhibition above about 70%; inactive = the rest.

A short description of the first assay: NCI Yeast Anticancer Drug Screen. Data for the sgs1 mgt1 strain (AID 161).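 Also: 0% = growth of cultures given vehicle only.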 The note with it: S. cerevisiae sgs1 mgt1 strain, at 50.0 µM, stronger effect = higher value. In a few lines: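 Read-out: growth inhibition vs vehicle controls. Cells: mutant yeast strain deficient in DNA damage repair.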
As for `CCc1nc(N)nc(N)c1-c1ccc(NCCN)c(N)c1`, the growth inhibition is 5.15%.

Regarding `Cc1cc[n+](C2=C([O-])C3=C(C(=O)C2=O)C2c4ccccc4C3c3ccccc32)c(C)c1`, the growth inhibition is 98.8% (active).

As to `CC(=O)Oc1ccc2c(c1)Cc1cc([N+](=O)[O-])ccc1-2`, the growth inhibition was 14.9%.

As for `O=C(CBr)c1c2c(cc3c1CCCC3)CCCC2`, the growth inhibition is -2.05%.

`CCCCc1c(C#N)c(=O)n2c(N)c(C#N)cnc2c1SC`: the growth inhibition is 21.2%.

For `CC(Cc1ccccc1)Nc1ccccc1` (stereo not given), the growth inhibition was 31.4%.

As to `COc1c(-c2cccs2)oc2c(CC(=O)O)cccc2c1=O`, the growth inhibition is 28.1%.

Regarding `CCN(CC)CCNc1ccc2ncn3c4ccccc4c(=O)c1c23`, the growth inhibition was -16.1%.

As for `O=C(SCSC(=O)c1ccccc1)c1ccccc1`, the growth inhibition is -4.75%.

With `CCNc1ccc(N=Nc2ccc(-c3ccc(N=Nc4ccc(NCC)c5ccccc45)c(OC)c3)cc2OC)c2ccccc12`, the growth inhibition was 5.55%.

Consider `COc1cc(C(C)O)c[n+](CCc2c[nH]c3ccccc23)c1` (stereo not given), for which the growth inhibition is -45.9%.

In the case of `N/N=C1/C(=O)N(c2ccc(S(N)(=O)=O)cc2)C(=O)C1C(=O)Nc1ccc(S(N)(=O)=O)cc1` (stereo not given), the growth inhibition was -0.9%.

`Cc1nc2cc(Nc3ccccc3C(=O)O)ccc2s1`: the growth inhibition was -50.6%.

Regarding `N#CCCCCCCl`, the growth inhibition was 10.2%.

For the molecule `CCCCCCCC[N+](C)(C)CC#CC[N+](C)(C)CCCCCCCC`, the growth inhibition was 13.9%.

For `CCOC(=O)Cc1nnc2n(-c3ccccc3)c(=O)c3ccccc3n12`, the growth inhibition was -21.7%.

Regarding `O=P(O)(O)Oc1ccc(NCCO)cc1`, the growth inhibition is 3.3%.

Regarding `CC(C)c1ccccc1[S+]1OC(C)(C)c2ccccc21` (stereo not given), the growth inhibition was 6.95%.

As for `O=P(O)(O)c1ccc(-c2ccc(P(=O)(O)O)cc2)cc1`, the growth inhibition is 12.8%.

As for `NC(=O)NC(=S)NC(=O)c1ccccc1`, the growth inhibition was -2.95%.

For the molecule `CC(C)C1=CC(=Nc2ccc(N(C)C)cc2)C=CC1=O`, the growth inhibition was 9.5%.

For `OCc1ccc(O)c(CO)n1`, the growth inhibition was -3.35%.

Consider `N#CCCC(CC#N)S(=O)(=O)O` (stereo not given), for which the growth inhibition was -7.75%.

For `OCC1COc2cc(Cl)c(Cl)cc2O1` (stereo not given), the growth inhibition is 33.3%.

Take `O=C1OC2c3ccccc3C3CC(=O)C2C13` (stereo not given): the growth inhibition was 9.35%.

Take `Nc1ccc(/C=C\C(=O)c2ccccc2)cc1`: the growth inhibition is 12.1%.

On to `c1ccc(C2Nc3ccccc3C3OCCCC23)cc1` (stereo not given), for which the growth inhibition was 9.8%.

`CN(C)c1nc(N(C)C)n2c(-c3ccccc3[N+](=O)[O-])nnc2n1`: the growth inhibition was 22%.

Regarding `COc1ccc(OC)c(NC(=O)c2ccccc2Cl)c1`, the growth inhibition was 16.7%.

On to `CCOC(CCCl)c1ccc(C)cc1` (stereo not given), for which the growth inhibition was -20.4%.

As for `N#CC/C(C#N)=C/OC(=O)c1ccc(Cl)cc1`, the growth inhibition was -13.3%.

Take `CC(=O)Nc1ccccc1Sc1ccccc1`: the growth inhibition was 4.35%.

Regarding `C(=C\c1nc2ccccc2nc1/C=C/c1ccccc1)/c1ccccc1`, the growth inhibition is -13.8%.

Turning to `O=C(O)c1ccccc1[N+](=O)[O-]`, the growth inhibition was -9.5%.

Consider `Cc1ccc(C)c2nc3c(C)ccc(C)c3cc12`, for which the growth inhibition was 13%.

For `CC(=O)N1CN=C2Sc3ccccc3N2C1`, the growth inhibition was 8.45%.

Turning to `O=c1[nH]cnc2c1sc(=S)n2-c1ccccc1`, the growth inhibition was 10.2%.

On to `Cc1ccc(N)c(C(=O)Nc2ccc(Br)cc2)c1`, for which the growth inhibition was -10.1%.

Take `CC(C)C1=CC2=C(C(=O)C1=O)C13CCCC(C)(C)C1CC2OC3=O` (stereo not given): the growth inhibition is 23.6%.

On to `CC(C)(C)OC(=O)N/N=C\c1ccnc2ccccc12`, for which the growth inhibition was 3.2%.

The next assay can be described thus: NCI Yeast Anticancer Drug Screen. Data for the cln2 rad14 strain (AID 165).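 Also: 0% = growth equal to vehicle treated cultures.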 The settings on record: S. cerevisiae cln2 rad14 strain, at 50.0 µM, stronger effect = higher value. The essentials:
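The screen exposed genetically defined yeast (cln2 rad14) to test compounds and scored growth inhibition relative to vehicle-treated controls.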
For the molecule `CCc1nc(N)nc(N)c1-c1ccc(NCCN)c(N)c1`, the growth inhibition is -6.05%.

Consider `Cc1cc[n+](C2=C([O-])C3=C(C(=O)C2=O)C2c4ccccc4C3c3ccccc32)c(C)c1`, for which the growth inhibition is 98.3% (active).

As to `CC(=O)Oc1ccc2c(c1)Cc1cc([N+](=O)[O-])ccc1-2`, the growth inhibition was -9.5%.

As to `O=C(CBr)c1c2c(cc3c1CCCC3)CCCC2`, the growth inhibition was -4.9%.

Turning to `CCCCc1c(C#N)c(=O)n2c(N)c(C#N)cnc2c1SC`, the growth inhibition was 1.5%.

Consider `CC(Cc1ccccc1)Nc1ccccc1` (stereo not given), for which the growth inhibition is -10.3%.

Take `COc1c(-c2cccs2)oc2c(CC(=O)O)cccc2c1=O`: the growth inhibition was 5.9%.

For `CCN(CC)CCNc1ccc2ncn3c4ccccc4c(=O)c1c23`, the growth inhibition was 33.1%.

For the molecule `O=C(SCSC(=O)c1ccccc1)c1ccccc1`, the growth inhibition was -18.5%.

With `CCNc1ccc(N=Nc2ccc(-c3ccc(N=Nc4ccc(NCC)c5ccccc45)c(OC)c3)cc2OC)c2ccccc12`, the growth inhibition was 23.3%.

Take `COc1cc(C(C)O)c[n+](CCc2c[nH]c3ccccc23)c1` (stereo not given): the growth inhibition is -8.1%.

On to `N/N=C1/C(=O)N(c2ccc(S(N)(=O)=O)cc2)C(=O)C1C(=O)Nc1ccc(S(N)(=O)=O)cc1` (stereo not given), for which the growth inhibition was 30.6%.

For the molecule `Cc1nc2cc(Nc3ccccc3C(=O)O)ccc2s1`, the growth inhibition is -0.7%.

In the case of `N#CCCCCCCl`, the growth inhibition is 4.05%.

As to `CCCCCCCC[N+](C)(C)CC#CC[N+](C)(C)CCCCCCCC`, the growth inhibition was -1.65%.

As to `CCOC(=O)Cc1nnc2n(-c3ccccc3)c(=O)c3ccccc3n12`, the growth inhibition was 11.8%.

For the molecule `O=P(O)(O)Oc1ccc(NCCO)cc1`, the growth inhibition was 17.4%.

As to `CC(C)c1ccccc1[S+]1OC(C)(C)c2ccccc21` (stereo not given), the growth inhibition was 9.45%.

As to `O=P(O)(O)c1ccc(-c2ccc(P(=O)(O)O)cc2)cc1`, the growth inhibition is -32.2%.

With `NC(=O)NC(=S)NC(=O)c1ccccc1`, the growth inhibition was -33.5%.

For the molecule `CC(C)C1=CC(=Nc2ccc(N(C)C)cc2)C=CC1=O`, the growth inhibition was -29.2%.

For `OCc1ccc(O)c(CO)n1`, the growth inhibition is 5.4%.

For `N#CCCC(CC#N)S(=O)(=O)O` (stereo not given), the growth inhibition is -54.6%.

`OCC1COc2cc(Cl)c(Cl)cc2O1` (stereo not given): the growth inhibition was 15%.

Regarding `O=C1OC2c3ccccc3C3CC(=O)C2C13` (stereo not given), the growth inhibition was 6.25%.

Consider `Nc1ccc(/C=C\C(=O)c2ccccc2)cc1`, for which the growth inhibition was 12.6%.

On to `c1ccc(C2Nc3ccccc3C3OCCCC23)cc1` (stereo not given), for which the growth inhibition was -9.4%.

Consider `CN(C)c1nc(N(C)C)n2c(-c3ccccc3[N+](=O)[O-])nnc2n1`, for which the growth inhibition was 23.4%.

Turning to `COc1ccc(OC)c(NC(=O)c2ccccc2Cl)c1`, the growth inhibition was -13%.

Consider `CCOC(CCCl)c1ccc(C)cc1` (stereo not given), for which the growth inhibition was 20.1%.

For `N#CC/C(C#N)=C/OC(=O)c1ccc(Cl)cc1`, the growth inhibition was -33.5%.

For the molecule `CC(=O)Nc1ccccc1Sc1ccccc1`, the growth inhibition is 15.1%.

Take `C(=C\c1nc2ccccc2nc1/C=C/c1ccccc1)/c1ccccc1`: the growth inhibition is -12.3%.

On to `O=C(O)c1ccccc1[N+](=O)[O-]`, for which the growth inhibition was 1.3%.

As for `Cc1ccc(C)c2nc3c(C)ccc(C)c3cc12`, the growth inhibition was -25.9%.

Take `CC(=O)N1CN=C2Sc3ccccc3N2C1`: the growth inhibition is -16%.

With `O=c1[nH]cnc2c1sc(=S)n2-c1ccccc1`, the growth inhibition is 6.7%.

Consider `Cc1ccc(N)c(C(=O)Nc2ccc(Br)cc2)c1`, for which the growth inhibition was -8.85%.

On to `CC(C)C1=CC2=C(C(=O)C1=O)C13CCCC(C)(C)C1CC2OC3=O` (stereo not given), for which the growth inhibition was -12.3%.

Regarding `CC(C)(C)OC(=O)N/N=C\c1ccnc2ccccc12`, the growth inhibition is -15.7%.
